Screening results as filed in PubChem.
Most compounds without a hit are left out; they make up all but 3% or so of the library.
LGR2 inh = inhibitors of bursicon-induced Drosophila LGR2 receptor cAMP signaling; inhibition, % at 9.99 µM; 380,000 compounds, 0.35% hits; HEK293 LGR2, CRE-luciferase, bursicon-stimulated, 4 h; AID 720647;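 active means drop in luminescence signal, shown as inhibition above about 50% in the replicate tests, limit read from the data, passing the limit was not always enough; inconclusive means probably only some replicates passing the limit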;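 further: agonist challenge used bursicon conditioned medium at about half maximal strength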
TWEAK-Fn14 inh = blocks TWEAK-Fn14 interaction in a reporter cell assay | TWEAK-stimulated Fn14 reporter cells, luciferase luminescence, 8 h | inhibition, % at 10 µM | 360,000 compounds, 2% hits | AID 1159606; in the data active means inhibition above about 50%
MITF TRPM1 HTS = increases MITF-driven TRPM1 promoter luciferase signal. SK-MEL-5 TRPM1-promoter luciferase, 24 h; % of positive control, neutral wells = 0. activation, % at 12.5 µM. 300,000 compounds, 0.75% hits. AID 588334;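 active means mean activation of at least 80% with every replicate also reaching 80%; inconclusive means mean reaches 80% but some replicate falls short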
LMP1 NFkB inh = reduces LMP1-driven NF-kappaB luciferase signal; 350,000 compounds, 0.69% hits; LMP1-induced NF-kappaB luciferase reporter cells, luminescence; inhibition, % at 12.5 µM; AID 504558; in the data active means inhibition above about 41%; inconclusive means no clear call, values can overlap the other calls
TROY signal inh = TROY signaling inhibition; Q293 LMP1-TROYcd NF-kB luciferase reporter, 4 h; 360,000 compounds, 0.98% hits; inhibition, % at 10 µM;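 active means compounds whose plate-normalised and pattern-corrected inhibition of the luciferase reporter signal at the single screening dose is 50% or more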
TRPM1 prom inh = reduces MITF-dependent TRPM1 promoter luciferase signal | SK-MEL-5 TRPM1 promoter luciferase, 24 h | inhibition, % at 12.5 µM | 330,000 compounds, 0.83% hits | AID 488899;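 active means mean inhibition across replicates of 60% or more, whatever share of single replicates reaches that level; inconclusive means some that reach 60%, reason not given; inactive means mean inhibition across replicates below 60%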
Large screens that a line does not name were inactive.

CC(C)(C)n1nc(-c2ccc(F)cc2)c2c(N)ncnc21	LMP1 NFkB inh inconclusive (no result: LGR2 inh)
COc1ccccc1CNC(=O)c1cc(-c2ccccc2)nn1Cc1cc(C)no1	none
CCn1c(SCC(=O)N2CCN(c3ccccc3)CC2)nnc1-c1cc2cc(Cl)ccc2o1	TROY signal inh 59.2 (no result: LGR2 inh)
CCOc1ccc(OCc2ccc(C(=O)O)o2)cc1	TWEAK-Fn14 inh 52 (no result: LGR2 inh)
O=C(N/N=C/c1ccc(Cl)c([N+](=O)[O-])c1)c1cc(-c2ccc3c4c(cccc24)CC3)n[nH]1	TWEAK-Fn14 inh 64.0
COCC#Cc1cnc2c(c1)C(=O)N([C@@H](C)CO)C[C@H](C)[C@H](CN(C)C(=O)c1cnccn1)O2	none (no result: TWEAK-Fn14 inh, MITF TRPM1 HTS, LMP1 NFkB inh, TROY signal inh, TRPM1 prom inh)
Cc1ccc(C(=O)N(CCN2CCCCC2)CC2CCCN(C3CCCC3)C2)s1 (centres undefined)	MITF TRPM1 HTS 95.3
CCCCCc1cc(=O)oc2c(C(CCN3CCCCC3)c3ccc4c(c3)OCO4)c(OC)cc(OC)c12 (centres undefined)	TRPM1 prom inh 84
C/C=C/c1ccc([C@H]2[C@@H](CO)N3C(=O)CN(C(=O)c4ccc(F)cc4)C[C@@H]23)cc1	none (no result: TWEAK-Fn14 inh, MITF TRPM1 HTS, LMP1 NFkB inh, TROY signal inh, TRPM1 prom inh)
CCC(NC(=O)Nc1nnc(C(F)(F)F)s1)(C(F)(F)F)C(F)(F)F	LMP1 NFkB inh 46, TROY signal inh 64 (no result: LGR2 inh)
COc1ccc(OC)c(Nc2c3ccccc3nc3ccccc23)c1	none
CC(/C=N/NC(=O)c1ccccc1C)=C\c1ccccc1	none (no result: MITF TRPM1 HTS, LMP1 NFkB inh, TRPM1 prom inh)
C=CCN1C(=O)N(CC=C)c2cccc3cccc1c23	TROY signal inh 65.5
CC(C)CC#Cc1cnc2c(c1)C(=O)N([C@H](C)CO)C[C@H](C)[C@@H](CN(C)Cc1ccccc1F)O2	none (no result: TWEAK-Fn14 inh, MITF TRPM1 HTS, LMP1 NFkB inh, TROY signal inh, TRPM1 prom inh)
CCOC(=O)N(O)c1ccc(C=Cc2ccccc2)cc1	LGR2 inh 67, LMP1 NFkB inh 86
C[C@H]1CN([C@@H](C)CO)S(=O)(=O)c2ccc(-c3cccc(C#N)c3)cc2O[C@H]1CN(C)C(=O)c1cccnc1	none (no result: TWEAK-Fn14 inh, MITF TRPM1 HTS, LMP1 NFkB inh, TROY signal inh, TRPM1 prom inh)
CN1CCN(/N=C/c2ccc(OCc3ccccc3)cc2)CC1	MITF TRPM1 HTS 85
C[C@H](CO)N1C[C@H](C)[C@H](CN(C)Cc2cccc(C(F)(F)F)c2)Oc2ncc(C#Cc3ccccc3)cc2C1=O	none (no result: TWEAK-Fn14 inh, MITF TRPM1 HTS, LMP1 NFkB inh, TROY signal inh, TRPM1 prom inh)
CN(C)S(=O)(=O)c1ccc(Nc2nc(C3CC3)nc3c2nnn3Cc2ccccc2Cl)cc1	TWEAK-Fn14 inh 87
CC(C)CCCCCCCCCCCCC(=O)NCC(=O)NC1C(C)OC(Nc2ncnc3nc[nH]c23)C(O)C1O (centres undefined)	TWEAK-Fn14 inh 97, LMP1 NFkB inh 92, TROY signal inh 77, TRPM1 prom inh 69 (no result: LGR2 inh, MITF TRPM1 HTS)
CCNC(=O)C[C@@H]1CC[C@H]2[C@@H](COc3ccc(NC(=O)C4CCOCC4)cc3C(=O)N2C)O1	none (no result: TWEAK-Fn14 inh, MITF TRPM1 HTS, LMP1 NFkB inh, TROY signal inh, TRPM1 prom inh)
COc1ccccc1-c1cnc2c(c1)C(=O)N([C@@H](C)CO)C[C@H](C)[C@H](CN(C)C(=O)CN(C)C)O2	none (no result: TWEAK-Fn14 inh, MITF TRPM1 HTS, LMP1 NFkB inh, TROY signal inh, TRPM1 prom inh)
COc1ccc(S(=O)(=O)Nc2cccc3c2O[C@H](CN(C)CC2CC2)[C@H](C)CN([C@@H](C)CO)C3=O)cc1	none (no result: TWEAK-Fn14 inh, MITF TRPM1 HTS, LMP1 NFkB inh, TROY signal inh, TRPM1 prom inh)
C=CC[N+](C)(C)C/C(Cl)=C(\Cl)c1ccccc1	LMP1 NFkB inh 49
N/C(=N\OC(=O)CCCOc1ccc(Cl)cc1Cl)c1ccncc1	none
Cc1nc2ccccc2n1/N=C/c1ccc([N+](=O)[O-])s1	TWEAK-Fn14 inh 70.4, TRPM1 prom inh 81.6
O=C(O)c1ccc(NCc2nc3ccccc3n2Cc2ccccc2)cc1	none
CC=Cc1ccc2n(c1=O)C[C@H]1[C@H](CO)[C@@H](C(=O)OC)N(C(C)=O)[C@@H]21 (mixture of isomers)	none (no result: TWEAK-Fn14 inh, MITF TRPM1 HTS, LMP1 NFkB inh, TROY signal inh, TRPM1 prom inh)
O=C(Nc1nnc(C2CC2)s1)C1CC(=O)N(c2ccc3c(c2)OCCO3)C1 (centres undefined)	TWEAK-Fn14 inh 78, TROY signal inh 51
C/C=C/c1ccc([C@@H]2[C@@H](CO)N(C(C)=O)C23CN(C(=O)NC2CCCC2)C3)cc1	none (no result: TWEAK-Fn14 inh, MITF TRPM1 HTS, LMP1 NFkB inh, TROY signal inh, TRPM1 prom inh)
Oc1ccc(C[C@H]2CNC(=S)N2CC2CCCN2C[C@H](Cc2ccc(O)cc2)N2C[C@H](Cc3ccccc3)N(CCc3ccccc3)C2=S)cc1 (some centres undefined)	TWEAK-Fn14 inh 55
O=C(C[C@@H]1C[C@@H]2c3cc(NC(=O)c4ccc5c(c4)OCO5)ccc3O[C@@H]2[C@@H](CO)O1)NCc1ccc(Oc2ccccc2)cc1	LGR2 inh 68 (no result: TWEAK-Fn14 inh, MITF TRPM1 HTS, LMP1 NFkB inh, TROY signal inh, TRPM1 prom inh)
Cc1cccc2cc3c(N)c(C(=O)Nc4ccc(N5CCOCC5)cc4)sc3nc12	TWEAK-Fn14 inh 58, TROY signal inh 51 (no result: LGR2 inh)
C=CCn1c(SCC(=O)N2CCN(c3ccccc3)CC2)nnc1-c1ccco1	none (no result: MITF TRPM1 HTS)
